Values joined by “and” are separate entries in the source; they are usually repeats but may differ in a detail not shown here. Identical values can stand only once. More than one record can exist for a structure, and the calls need not agree. Active and inactive are the calls of the source. How the source made its calls: active means hit-call score of the fitted dose curve at least 0.9, where 1 is the maximum; inactive means score below 0.9.
Test: ATG_PXRE_CIS: Attagene CIS-FACTORIAL HepG2 Assay for human Pregnane X Receptor Element (PXRE) (AID 2282957)
Details: HepG2 Attagene CIS-FACTORIAL PXRE reporter, mRNA; actives raise or lower the signal
Method: ATG_CIS is a cell-based, multiplexed-readout assay that uses HepG2, a human liver cell line, with measurements taken at 24 hours after chemical dosing in a 24-well plate.ATG_PXRE_CIS is one of 52 assay component(s) measured or calculated from the ATG_CIS assay. It is designed to make measurements of mRNA induction, a form of inducible reporter, as detected with fluorescence intensity signals by Reverse transcription polymerase chain reaction (RT-PCR) and Capillary electrophoresis technology.Data from the assay component ATG_PXRE_CIS was analyzed into 1 assay endpoint. This assay endpoint, ATG_PXRE_CIS, was analyzed with bidirectional fitting relative to DMSO as the negative control and baseline of activity. Using a type of inducible reporter, measures of mRNA for gain or loss-of-signal activity can be used to understand the reporter gene at the transcription factor-level as they relate to the gene NR1I2. Furthermore, this assay endpoint can be referred to as a primary readout, because this assay has produced multiple assay endpoints where this one serves a reporter gene function. To generalize the intended target to other relatable targets, this assay endpoint is annotated to the nuclear receptor intended target family, where the subfamily is non-steroidal.
Human liver HepG2 cells are transiently transfected with multiple reporter transcription units (MRTUs) in 6-well plates using FuGene 6 reagent (Roche; 3 ml FuGene/1 mg DNA). The MRTU constructs are regulated by a cis-regulating element (promoter). […] A major difference between the CIS and TRANS system is that in CIS activities of endogenous TFs are measured, whereas the TRANS assay evaluates changes in activities of exogenous, chimeric NR-Gal4 proteins. […] At the end of 24 hour incubation, total RNA was isolated using TriZol reagent (Invitrogen). The isolated RNA is then reverse-transcribed using oligo(dT) primer and Mo-MLV reverse transcriptase (Invitrogen) with DNAse I (Ambion) treatment for 30 min. The one-tenth of the produced cDNA was amplified by PCR using Taq DNA polymerase (Invitrogen) and two reporter sequence-specific primers. The PCR products were fluorescently labeled by primer extension with 6-arboxyfluorescein (6-FAM) 5'-labeled reporter sequence-specific primer (2 min at 95 C, 20 s at 68 C and 10 min at 72 C) and these products were digested with 5U of HpaI (New England Biolabs) for 2h at 37 C. The fragments were purified using Qiaquick PCR columns (Qiagen), analyzed on an ABI 3130xL genetic analyzer (Applied Biosystems) with peak positions identified by using a set of X-rhodamine (ROX)-labeled MapMarker1000 molecular weight standards (BioVentures). The raw capillary electrophoresis data was processed using Attagraph software (Attagene).

SMILES | outcome | AC50
NCc1cccc(CN)c1 | inactive | 
O=C(Nc1cccc([N+](=O)[O-])c1)c1cc2ccccc2cc1O |  | 6.79 µM (active)
CC1COCc2cc3c(cc21)C(C)(C)C(C)C3(C)C (stereo not given) |  | 1.23 µM (active)
NC(=NCCCCCCN=C(N)/N=C(\N)Nc1ccc(Cl)cc1)/N=C(\N)Nc1ccc(Cl)cc1 | inactive | 
O=C(CC(=O)C(F)(F)C(F)(F)C(F)(F)F)c1cccs1 |  | 12.9 µM (active) and 12.8 µM (active)
C=C(c1ccc(C(=O)O)cc1)c1cc2c(cc1C)C(C)(C)CCC2(C)C | inactive | 0.154 µM (active)
CC1=NN(c2ccccc2)C(=O)C1 |  | 66.2 µM (active) and 60 µM (active)
CCCCc1oc2ccccc2c1C(=O)c1cc(I)c(OCCN(CC)CC)c(I)c1 |  | 1.44 µM (active)
CCCCCCCCCCCC | inactive | 4.16 µM (active)
CC[N+](CC)(CC)Cc1ccccc1 | inactive | 
O=C(O)CCC(F)(F)C(F)(F)C(F)(F)C(F)(F)C(F)(F)F | inactive | 
Oc1ccc(Cc2ccccc2O)cc1 |  | 46 µM (active)
O=S(=O)(O)c1ccccc1 | inactive | 55.5 µM (active)
O=C1NS(=O)(=O)c2ccccc21 | inactive | 55.9 µM (active)
O=C1OC(=O)c2cc(-c3ccc4c(c3)C(=O)OC4=O)ccc21 | inactive | 
Cc1ccccc1C(OCCN(C)C)c1ccccc1 (stereo not given) | inactive | 27 µM (active)
CCCCc1ccc2ccccc2c1S(=O)(=O)O |  | 2.52 µM (active)

SMILES | outcome | AC50
CCc1ccccc1O |  | 10.8 µM (active)
C=COC(=O)C(C)(C)CCCCCC |  | 27.9 µM (active)
CC(=O)Nc1ccc(S(N)(=O)=O)cc1 | inactive | 
O=C(F)C(F)(F)C(F)(F)C(F)(F)C(F)F | inactive | 
Oc1c(Cl)cc(Cl)cc1Sc1cc(Cl)cc(Cl)c1O |  | 3.03 µM (active)
CCC(C)c1nccnc1OC (stereo not given) | inactive | 
O=C1c2ccc(O)c(O)c2C(=O)c2c(O)ccc(O)c21 |  | 13.5 µM (active)
FC(F)(F)C(F)(F)C(F)(F)C(F)(F)I | inactive | 
CC1CCC(CO)CC1 (stereo not given) | inactive | 
CCCCCc1ccc(O)cc1 |  | 33.4 µM (active)
O=C(O)c1cccc(C(=O)O)n1 | inactive | 
c1ccc(CNc2ncnc3c2ncn3C2CCCCO2)cc1 (stereo not given) |  | 4.73 µM (active)
CCCCCCCCCCCCCCCC(=O)OC | inactive | 
C[N+](C)(CCCNS(=O)(=O)CCC(F)(F)C(F)(F)C(F)(F)C(F)(F)C(F)(F)C(F)(F)F)CC(=O)[O-] |  | 0.00267 µM (active)
CC(O)COc1ccccc1 (stereo not given) | inactive | 59.5 µM (active)
CC(C)(C)c1ccc(CCC=O)cc1 |  | 22.3 µM (active)
COC(=O)C(F)(F)C(F)(F)C(F)(F)F | inactive | 

Source: PubChem BioAssay (EPA / NIEHS)
